The record followed here is PubChem BioAssay (Tox21).

Inconclusive results are not listed. Where a call stands in place of a potency, no number is given. The source made the active and inactive calls. Calls come from the whole dose curve; as a rule, active = well fitted cell-killing curve with a large enough effect in the repeat runs; inconclusive = weak or mixed curves; inactive = flat fitted curve, though single readings scatter.

This experiment can be described thus: qHTS RealTime-Glo MT Cell Viability Assay in HepG2 cells - 24 hour (AID 1224867). Note: nearly all actives have a fitted effect of over 50% in size. The following applies: RealTime-Glo luminescence; series mostly up to 76.8 µM. From the text: U.S. Tox21 Program National Center for Advancing Translational Sciences [NCATS] NIH Chemical Genomics Center [NCGC] U.S. Environmental Protection Agency [EPA] National Institutes of Environmental Health Sciences [NIEHS] National Toxicology Program [NTP] U.S. Food and Drug Administration [FDA] Tox21 Assay Overview: Measure of cell viability is critical in the cell-base assay. Analysis of cell viability is necessary for the characterization of cell responses to cytotoxic drugs and environmental stress. A RealTime-Glo MT Cell Viability Assay to monitor cell viability in real time of continues cell culture during 40 hours of compound treatment was used to screen Tox21 10K library compounds in HepG2 cells. The RealTime-Glo MT Cell Viability Assay is a nonlytic, homogeneous, bioluminescent method to measure cell viability in real time using a simple, plate-based method. The assay involves adding NanoLuc luciferase and a cell-permeant prosubstrate to cells in culture. Viable cells reduce the proprietary prosubstrate to generate a substrate for NanoLuc luciferase. This substrate diffuses from cells into the surrounding culture medium, where it is rapidly used by the NanoLuc Enzyme to produce a luminescent signal. The signal correlates with the number of viable cells, making the assay well suited for cytotoxicity studies.
Tox21 Assay Protocol Summary: The mixture of HepG2 cell suspension and reagents were dispensed at 600cells/6 ul/well in 1536-well tissue culture treated black solid bottom plates using a Multidrop dispenser. After the assay plates were incubated at a 37 C/5% CO2 incubator for 5 hours, 23 nL of compounds dissolved in DMSO, positive and negative controls was transferred to the assay plate by a pintool work station. The plates were incubated at 37 C for 40 hours. The luminescence intensity were measured at 0h, 8h, 16h, 24h, 32h and 40h time points using ViewLux plate reader during compound treatment.
Regarding `c1ccc(CN(CC2=NCCN2)c2ccccc2)cc1`, the Potency entry was “inactive”. As to `Cc1ccc(C)c(N)c1`, the Potency entry was “inactive”. The same measure, in the same setting: the entry for `COC(C)CCO` (stereo not given) is “inactive”; for `C[C@@H](N)C(=O)O` it is “inactive”; for `Clc1cccc(-c2cc(Cl)cc(Cl)c2)c1` it is “inactive”. For `Cc1cccc(C)c1NC(=O)CN1CCCCCC1`, the Potency entry is “inactive”. `O=C1CCN(c2ccccc2)N1`: the Potency entry is “inactive”. Consider `CN1CCN(N)CC1`, for which the Potency entry is “inactive”. As to `NCCCN1CCN(CCCN)CC1`, the Potency result is “inactive”. On to `CCCCCCCCCC/C=C/C#N`, for which the Potency entry was “inactive”. Take `CS(=O)(=O)c1ccc([C@@H](O)[C@@H](CF)NC(=O)C(Cl)Cl)cc1`: the Potency result is “inactive”.

Regarding `CCC1(C)NC(=O)NC1=O` (stereo not given), the Potency entry was “inactive”. Regarding `CN(C)C(=O)NC1(c2ccccc2)CCN(CCC[C@]2(c3ccc(Cl)c(Cl)c3)CCCN(C(=O)c3ccccc3)C2)CC1`, the activity change, negative = cytotoxicity is -9.68% [at 15.8 µM] (inactive).

For the compound `CC(=O)N(CC(O)CN(C(C)=O)c1c(I)c(C(=O)NCC(O)CO)c(I)c(C(=O)NCC(O)CO)c1I)c1c(I)c(C(=O)NCC(O)CO)c(I)c(C(=O)NCC(O)CO)c1I` (stereo not given), the Potency result is “inactive”. Consider `CCCCCCCOC(=O)CCC`, for which the Potency result was “inactive”. For the compound `CC(C)C[C@H](NC(=O)OCC1c2ccccc2-c2ccccc21)C(=O)O`, the Potency entry was “inactive”.

Regarding `Cc1nnc(SCC2=C(C(=O)O)N3C(=O)[C@@H](NC(=O)Cn4cnnn4)[C@H]3SC2)s1`, the Potency result was “inactive”. Still for that read-out and setting: next, `C=CCc1cc(OC)c(O)c(C(=O)NCCO)c1`: “inactive”; `CCCCC(CC)COC(=O)COc1cc(Cl)c(Cl)cc1Cl` (stereo not given): “inactive”. The same measure, in the same setting: the entry for `Cc1nc(-c2ccccn2)ncc1C(=O)Nn1cc(C)c2cc(F)ccc21` is “inactive”; for `CC[C@H]1CC[C@H](NCc2cc3c(cc2OC)[C@H]2C[C@H]2C(=O)N3C)[C@H](c2ccccc2)N1` it is “inactive”; for `CCOC(=O)C(Br)c1ccccc1` (stereo not given) it is “inactive”. Same read-out and setting: the entry for `CCCCCCC` is “inactive”; for `Cc1ccc(C(C)C)cc1O` it is “inactive”. For `CCCCC1CCC(=O)O1` (stereo not given), the Potency entry is “inactive”. Same read-out and setting: next, `Cc1ccc(C=O)s1`: “inactive”. `COc1cc(C)ccc1C(C)C`: the Potency entry is “inactive”. For `CC1CN(c2ccccc2)NC1=O` (stereo not given), the Potency result is “inactive”. Take `Cc1cn([C@@H]2O[C@H](CO)[C@@H](O)[C@@H]2F)c(=O)[nH]c1=O`: the Potency entry was “inactive”. Same read-out and setting: the entry for `O=Cc1ccc(O)c(O)c1O` is “inactive”; for `CC(Oc1c(Cl)cccc1Cl)C1=NCCN1` (stereo not given) it is “inactive”; for `CCCN(CCC)C(=O)C(CCC(=O)O)NC(=O)c1ccccc1` (stereo not given) it is “inactive”. Turning to `CC(C)CCCCCCc1ccc(OCCOCCO)cc1`, the Potency result is “inactive”.

Regarding `CN(CC1(C)CCCO1)S(=O)(=O)c1ccc(Cl)c(S(N)(=O)=O)c1` (stereo not given), the Potency result was “inactive”. `CCOc1ccc(OCC)c(Cl)c1`: the Potency result was “inactive”.

In the case of `CCOc1ccc2nc(N)sc2c1`, the Potency result was “inactive”. With `C=CCCCCCCCCO`, the Potency entry is “inactive”. In the case of `O=C1CCCc2ccccc21`, the Potency result is “inactive”. Consider `CC(C)C1=CC2=CC[C@@H]3[C@](C)(CCC[C@@]3(C)C(=O)O)[C@H]2CC1`, for which the Potency entry is “inactive”. As to `NC/C=C/C(=O)O`, the Potency entry was “inactive”.
